From PubChem BioAssay (NCATS)
Records with an inconclusive call do not appear. Activity calls are given as the source filed them. Calls follow the shape of the dose curve; as a rule, active = well fitted curve in the direction sought with a large enough effect; inconclusive = small, poorly fitted or top-dose-only effect, or another doubt; inactive = no such curve, though single readings can be large; an effect the other way counts as inactive or inconclusive.

Tests used:
[1] = Cellular Toxicity (caspase-3) Mesangial (AID 660); conditions: mesangial cells, normalized: DMSO 0%, 100 µM tamoxifen 100%; at 91.7 µM (top of the series)
Procedure, shortened: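 Human renal glomerular mesangial cells (1000/well) were treated with compounds for 16 h at 37 °C in complete medium, then caspase 3/7 activity was read by Caspase-Glo luminescence. Data were normalized to DMSO and 100 uM tamoxifen; AC50 from Hill fits.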

[2] = Cellular Toxicity (caspase-3) SK-N-SH (AID 661);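 also: 0% = DMSO basal and 100% = 10 µM staurosporine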
Procedure, shortened: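 SK-N-SH human neuroblastoma cells (1500/well) were treated with compounds for 16 hr at 37 °C in complete medium; caspase 3/7 activity was read by Caspase-Glo luminescence. AC50 came from Hill fits of data normalized to DMSO and 10 uM staurosporine.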

[3] = Cellular Toxicity (caspase-3) H-4-II-E (AID 663); conditions: H-4-II-E rat hepatoma, scaled: DMSO 0%, 100 µM tamoxifen 100%; at 92.2 µM (top of the series);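 also: cells exposed to compound for 16 hr before readout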
Procedure, shortened: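 Rat hepatoma H-4-II-E cells (1500/well) plated 5 hr, then exposed to compound titrations for 16 hr at 37 °C. Caspase-Glo 3/7 luminescence read after 20 min at RT; data normalized to DMSO and 100 uM tamoxifen, AC50 from Hill fits.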

[4] = Cellular Toxicity (caspase-3) Hek293 (AID 664); conditions: HEK293 caspase-3 activation, DMSO = 0%, 100 µM tamoxifen = 100%; at 92.2 µM (top of the series);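 also: cells exposed to compound for 16 h at 37 °C before readout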
Procedure, shortened: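 HEK293 cells were exposed to compounds in complete medium for 16 hr at 37 °C, then caspase-3/7 activity was read by Caspase-Glo 3/7 luminescence after 20 min at room temperature. Data normalized to DMSO and 100 uM tamoxifen; AC50 from Hill fits.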

[5] = Cellular Toxicity (caspase-3) N2a (AID 665);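 also: compound exposure lasted 16 h at 37 °C before readout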
Procedure, shortened: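 Mouse N2a neuroblastoma cells (1500/well) were treated with compounds for 16 h at 37 °C, then caspase-3/7 activity was read by Caspase-Glo luminescence after 1 h at room temperature. Data were normalized to DMSO and 10 uM staurosporine; AC50 from Hill fits.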

[6] = Cellular Toxicity (caspase-3) NIH 3T3 (AID 666);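 also: caspase signal read after 16 h compound exposure; 0% = DMSO basal and 100% = 100 µM tamoxifen stimulation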
Procedure, shortened: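 Mouse NIH 3T3 fibroblasts (1000 cells/well) were treated with compound for 16 hr at 37°C in complete medium; caspase-3/7 activity was read by Caspase-Glo luminescence. Normalized to DMSO and 100 uM tamoxifen; AC50 from Hill fits.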

[7] = Cellular Toxicity (caspase-3) Renal Proximal Tubule (AID 667); conditions: Potency: caspase-3 activation;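 also: cells exposed to compound for 16 hours at 37 °C before detection; 0% = DMSO basal and 100% = 10 µM staurosporine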
Procedure, shortened: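 Caspase 3/7 activation measured by luminescent aminoluciferin release in primary rat proximal tubule cells after 16 hr compound exposure at 37 °C. AC50 from Hill-fitted concentration-response, scaled between DMSO and 10 uM staurosporine.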

[8] = molecular target: Cytochrome P450 3A4 (Homo sapiens) (UniProt P08684); assay: qHTS Assay for Inhibitors and Substrates of Cytochrome P450 3A4 (AID 884); also: % is scaled to controls: 0 for no effect and ±100 for the full control effect; nearly all actives have a fitted effect of over 50% in size
Cytochrome P450 3A4 (Homo sapiens), sequence (P08684 whole entry, looked up): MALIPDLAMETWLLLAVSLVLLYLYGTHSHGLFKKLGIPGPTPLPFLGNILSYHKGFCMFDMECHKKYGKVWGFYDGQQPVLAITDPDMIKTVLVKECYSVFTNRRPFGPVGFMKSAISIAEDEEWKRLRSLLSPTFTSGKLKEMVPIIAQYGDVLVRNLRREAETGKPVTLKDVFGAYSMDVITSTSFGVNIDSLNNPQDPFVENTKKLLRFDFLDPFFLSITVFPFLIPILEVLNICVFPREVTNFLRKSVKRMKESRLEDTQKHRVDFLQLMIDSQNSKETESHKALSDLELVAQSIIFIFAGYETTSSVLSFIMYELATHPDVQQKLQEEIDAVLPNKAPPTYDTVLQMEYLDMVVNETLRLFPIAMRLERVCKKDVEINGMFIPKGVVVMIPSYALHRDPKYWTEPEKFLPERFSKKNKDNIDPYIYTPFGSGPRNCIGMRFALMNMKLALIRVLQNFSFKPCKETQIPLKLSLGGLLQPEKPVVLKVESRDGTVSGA
Procedure, shortened: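 20 nM human CYP3A4 with 25 uM Luciferin-PPXE (at KM) in 200 mM KPO4, preincubated 10 min with compound; NADPH regeneration started a 60 min RT reaction. Luciferin detected by luminescence, normalized to 57 uM ketoconazole as full inhibition.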

[9] = Cell Viability - LYMP2-001 (AID 921);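 also: 0% = DMSO only and full inhibition = tetraoctylammonium bromide control wells; nearly all actives have a fitted effect of over 70% in size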
Procedure, shortened: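 Cellular ATP loss read by luciferase luminescence after 24 h compound exposure at 37 C in complete medium. LYMP2-001 lymphoblastoid cells, 2500/well; qHTS concentration-response data fitted with Hill equation for AC50.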

[10] = MultiTox-Fluor Cytotoxicity Assay - LYMP1-001 - Dead Cells (AID 946)
Procedure, shortened: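 Cytotoxicity as increased dead-cell protease fluorescence (bis-AAF-R110, 485/520 nm), read 60 min after MultiTox-Fluor reagent. Human lymphoblastoid line exposed 16 h; Hill-fitted AC50, with DMSO as 0% and 15 uM tetraoctylammonium bromide as 100%.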

[11] = MultiTox-Fluor Cytotoxicity Assay - LYMP1-001 - Live Cells (AID 947);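 also: 0% = DMSO only and full inhibition = tetraoctylammonium bromide control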
[12] = Cell Viability - LYMP1-002 - Assay at 16 hr (AID 948);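 also: 0% = DMSO alone and full effect = 92 µM tetraoctylammonium bromide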
Procedure, shortened: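 ATP luminescence (CellTiter-Glo) was measured after 16 hr compound exposure at 37 C of 2500 lymphoblastoid LYMP1-002 cells per well. Concentration-response curves were fitted with the Hill equation to give AC50.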

[13] = MultiTox-Fluor Cytotoxicity Assay - LYMP1-002 - Live Cells (AID 955); also: % is scaled to controls: 0 for no effect and ±100 for the full control effect
Procedure, shortened: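 Human lymphoblastoid LYMP1-002 cells, 2500/well in complete medium, rested 5 hr at 37 C, then exposed to compounds for 16 hr at 37 C. Live-cell protease cleavage of GF-AFC read by fluorescence (Ex/Em 405/510) after 60 min at room temperature; AC50 from Hill fits.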

[14] = MultiTox-Fluor Cytotoxicity Assay - LYMP1-002 - Dead Cells (AID 960); also: nearly all actives have a fitted effect of over 60% in size
Procedure, shortened: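 Human lymphoblastoid cells (LYMP1-002), 2500/well in complete medium, were exposed to compounds for 16 hr at 37 C. Dead-cell protease activity was read as bis-AAF-R110 fluorescence (Ex/Em 485/520), normalized to DMSO and 15 uM tetraoctylammonium bromide; AC50 from Hill fits.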

[15] = MultiTox-Fluor Cytotoxicity Assay - LYMP1-003 - Dead Cells (AID 961); also: nearly all actives have a fitted effect of over 70% in size
Procedure, shortened: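 Dead-cell protease release, detected as bis-AAF-R110 fluorescence at 485/520 nm, was measured in LYMP1-003 cells after 16 h compound treatment at 37 C. AC50 values came from Hill-modeled qHTS curves normalized to DMSO (0%) and 15 uM tetraoctylammonium bromide (100%).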

[16] = Cell Viability - LYMP1-003 - Assay at 40 hr (AID 964); also: % is scaled to controls: 0 for no effect and ±100 for the full control effect; nearly all actives have a fitted effect of over 60% in size
Procedure, shortened: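 Human lymphoblastoid LYMP1-003 cells, 2500/well in complete medium, rested 5 hr at 37 C, then exposed to compounds for 40 hr at 37 C. Viability read as intracellular ATP by CellTiter-Glo luminescence; AC50 from Hill fits of concentration-response data.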

[17] = Cell Viability - LYMP2-003 (AID 965);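 also: cells exposed to compounds for 24 h before reading; 0% = DMSO only and full effect = 92 µM tetraoctylammonium bromide; nearly all actives have a fitted effect of over 50% in size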
Procedure, shortened: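 CellTiter-Glo luminescence quantified ATP loss after 24 h compound treatment of LYMP2-003 lymphoblastoid cells at 37 C. Titration series were fitted with the standard Hill equation to give AC50.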

[18] = MultiTox-Fluor Cytotoxicity Assay - LYMP1-003 - Live Cells (AID 962);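 also: 0% = DMSO only and full loss = 92 µM tetraoctylammonium bromide; cytotoxic hits lower the live-cell protease signal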
Procedure, shortened: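 LYMP1-003 human lymphoblastoid cells (2500/well) in complete medium were preincubated 5 hr at 37 C, then exposed to compounds for 16 hr at 37 C. Live-cell protease cleavage of GF-AFC read by fluorescence (Ex/Em 405/510); AC50 from Hill fits.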

[19] = Cell Viability - LYMP1-003 - Assay at 24 hr (AID 963);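 also: plate controls were DMSO only for no effect and tetraoctylammonium bromide positive control for full effect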
Procedure, shortened: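 Human lymphoblastoid LYMP1-003 cells (2500/well) were rested 5 hr at 37 C, then exposed to compounds in complete medium for 24 hr at 37 C. Cellular ATP was quantified by CellTiter-Glo luminescence, and AC50 values came from Hill fits of concentration-response data.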

CC1CCCO1 (stereo unspecified)
inactive: caspase-3 activation [1] -0.0447% | outcome [2] | caspase-3 activation [3] -0.992% | caspase-3 activation [4] -1.6% | outcome [5] | outcome [6] | Potency [7] | Potency [8] | Potency [9] | outcome [10] | outcome [11] | outcome [12] | outcome [13] | outcome [14] | Potency [15] | Potency [16] | Potency [17]

C1CCC2OC2C1 (stereo unspecified)
inactive: caspase-3 activation [1] -0.0644% | outcome [2] | caspase-3 activation [3] -0.699% | caspase-3 activation [4] 1.05% | outcome [5] | outcome [6] | Potency [7] | Potency [8] | Potency [9] | outcome [10] | outcome [11] | outcome [12] | outcome [13] | outcome [14] | Potency [15] | Potency [18] | Potency [19] | Potency [16] | Potency [17]

CCCCCCCCN
inactive: caspase-3 activation [1] -0.125% | outcome [2] | caspase-3 activation [3] 0.977% | caspase-3 activation [4] 0.408% | outcome [5] | outcome [6] | Potency [7] | Potency [8] | Potency [9] | outcome [10] | outcome [11] | outcome [12] | outcome [13] | outcome [14] | Potency [15] | Potency [18] | Potency [19] | Potency [16] | Potency [17]

C=CCCCCCCC=C
inactive: caspase-3 activation [1] 4.38% | outcome [2] | caspase-3 activation [3] 1.95% | caspase-3 activation [4] 5.13% | outcome [5] | outcome [6] | Potency [7] | Potency [8] | Potency [9] | outcome [10] | outcome [11] | outcome [12] | outcome [13] | outcome [14] | Potency [15] | Potency [18] | Potency [19] | Potency [16] | Potency [17]

Nc1cccc2c(=O)[nH][nH]c(=O)c12
inactive: caspase-3 activation [1] -0.301% | outcome [2] | caspase-3 activation [3] 0.0355% | caspase-3 activation [4] -1.17% | outcome [5] | outcome [6] | Potency [7] | Potency [8] | Potency [9] | outcome [10] | outcome [11] | outcome [12] | outcome [13] | outcome [14] | Potency [15] | Potency [18] | Potency [16] | Potency [17]

CCCCC=O
inactive: caspase-3 activation [1] -1.05% | outcome [2] | caspase-3 activation [3] -0.686% | caspase-3 activation [4] -0.315% | outcome [5] | outcome [6] | Potency [7] | Potency [8] | Potency [9] | outcome [10] | outcome [11] | outcome [12] | outcome [13] | outcome [14] | Potency [15] | Potency [18] | Potency [16] | Potency [17]

CC(=O)c1ccccn1
inactive: caspase-3 activation [1] 0.864% | outcome [2] | caspase-3 activation [3] 1.68% | caspase-3 activation [4] 0.0845% | outcome [5] | outcome [6] | Potency [7] | Potency [8] | Potency [9] | outcome [10] | outcome [11] | outcome [12] | outcome [13] | outcome [14] | Potency [15] | Potency [18] | Potency [17]

Cc1cccc(C(=O)O)c1[N+](=O)[O-]
inactive: caspase-3 activation [1] 0.577% | outcome [2] | caspase-3 activation [3] 0.904% | caspase-3 activation [4] 3.47% | outcome [5] | outcome [6] | Potency [7] | Potency [8] | Potency [9] | outcome [10] | outcome [11] | outcome [12] | outcome [13] | outcome [14] | Potency [15] | Potency [18] | Potency [19] | Potency [16] | Potency [17]

CCCCCCO
inactive: caspase-3 activation [1] 0.267% | outcome [2] | caspase-3 activation [3] 0.291% | caspase-3 activation [4] 0.42% | outcome [5] | outcome [6] | Potency [7] | Potency [8] | Potency [9] | outcome [10] | outcome [11] | outcome [12] | outcome [13] | outcome [14] | Potency [15] | Potency [18] | Potency [17]

C1CCCC1
inactive: caspase-3 activation [1] -0.162% | outcome [2] | caspase-3 activation [3] -0.556% | caspase-3 activation [4] 0.0682% | outcome [5] | outcome [6] | Potency [7] | Potency [8] | Potency [9] | outcome [10] | outcome [11] | outcome [12] | outcome [14] | Potency [15] | Potency [18] | Potency [19] | Potency [16] | Potency [17]

O=C1C=CCCC1
inactive: caspase-3 activation [1] -1.96% | outcome [2] | caspase-3 activation [3] 0.0441% | caspase-3 activation [4] 3.14% | outcome [5] | outcome [6] | Potency [7] | Potency [8] | Potency [9] | outcome [10] | outcome [11] | outcome [12] | outcome [14] | Potency [15] | Potency [18] | Potency [19] | Potency [16] | Potency [17]

CC(C)=CCl
inactive: caspase-3 activation [1] 0.522% | outcome [2] | caspase-3 activation [3] -0.24% | caspase-3 activation [4] 1.55% | outcome [5] | outcome [6] | Potency [7] | Potency [8] | Potency [9] | outcome [10] | outcome [11] | outcome [12] | outcome [13] | Potency [15] | Potency [18] | Potency [19] | Potency [16] | Potency [17]

O=C(O)CCSSCCC(=O)O
inactive: caspase-3 activation [1] -0.167% | outcome [2] | caspase-3 activation [3] -0.00623% | caspase-3 activation [4] -0.885% | outcome [5] | outcome [6] | Potency [7] | Potency [8] | Potency [9] | outcome [10] | outcome [11] | outcome [12] | outcome [14] | Potency [15] | Potency [18] | Potency [19] | Potency [16] | Potency [17]

CO[Si](CCCNCCC[Si](OC)(OC)OC)(OC)OC
inactive: caspase-3 activation [1] 0.876% | outcome [2] | caspase-3 activation [3] 0.962% | caspase-3 activation [4] -1.43% | outcome [5] | outcome [6] | Potency [7] | Potency [8] | Potency [9] | outcome [10] | outcome [11] | outcome [12] | outcome [13] | Potency [15] | Potency [18] | Potency [19] | Potency [16] | Potency [17]

Nc1ccc(F)cc1F
inactive: caspase-3 activation [1] -0.571% | outcome [2] | caspase-3 activation [3] -0.359% | caspase-3 activation [4] 0.487% | outcome [5] | outcome [6] | Potency [7] | Potency [8] | Potency [9] | outcome [10] | outcome [11] | outcome [12] | outcome [13] | Potency [15] | Potency [18] | Potency [19] | Potency [16] | Potency [17]
